Reference: PubChem BioAssay (NCATS)
Results filed as inconclusive are left out. Unless noted, calls come from the whole dose curve; as a rule, active = well fitted curve in either direction with a large enough effect (not every such curve was filed as active); inconclusive = small, poorly fitted or top-dose-only effect, or another doubt; inactive = flat fitted curve, though single readings scatter.

What was measured:
[1] = AP1 Signaling Pathway (AID 357); details: ME-180 AP-1-bla reporter, EGF-induced, beta-lactamase ratio, 5 h; at 17.2 µM (top of the series) unless noted; note: % is set by controls: 0 for no effect and ±100 for the full control effect
In short: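 AP-1-bla ME-180 cells with beta-lactamase reporter under AP-1 response element, stimulated with EC50 EGF; compounds titrated, 5 hours at 37 degrees Celsius. CCF4 read at 460/530 nm ratio; positive and negative modulators judged by AC50.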

[2] = NFAT Signaling Pathway (AID 444); details: Jurkat NFAT-bla M1, carbachol, beta-lactamase ratio, 5 h; at 17.2 µM (top of the series) unless noted;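 note: carbachol stimulus at about its EC50 of 1 µM final; % is set by controls: 0 for no effect and ±100 for the full control effect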
In short: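 Jurkat cells with NFAT-driven β-lactamase reporter and co-expressed M1 receptor, stimulated with carbachol (final 1 uM, ~EC50), compound titration, 5 h at 37 °C. CCF4 loaded 1 h at RT; 460/530 nm ratio gave %activity and AC50.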

[3] = Stat Signaling Pathway (AID 446); details: ME-180 SIE beta-lactamase reporter, IL-6 stimulated, 5 h; at 17.2 µM (top of the series) unless noted;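 note: ME-180 cervical cancer cells given 40 pM IL-6 alongside compound; SIE-controlled beta-lactamase reporter measured as 460/530 nm FRET emission ratio; % is set by controls: 0 for no effect and ±100 for the full control effect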
In short: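 ME-180 SIE-bla cells; overnight plating; cpd + IL-6 40 pM, 5 h, 37 C; LiveBLAzer 2.5 h RT; 460/530 nm emission ratio. Normalized to 300 pM IL-6 and 125 nM JAK inhibitor controls.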

[4] = biological target: Glucocorticoid receptor (Homo sapiens) (UniProt P04150); test: GR-GFP Redistribution (AID 450;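 active = compounds whose dose series gives a full or clear partial fitted curve of increased nuclear translocation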; note: potency is the fitted concentration of half-maximal effect)
Chain of Glucocorticoid receptor (Homo sapiens) (P04150 whole entry, looked up): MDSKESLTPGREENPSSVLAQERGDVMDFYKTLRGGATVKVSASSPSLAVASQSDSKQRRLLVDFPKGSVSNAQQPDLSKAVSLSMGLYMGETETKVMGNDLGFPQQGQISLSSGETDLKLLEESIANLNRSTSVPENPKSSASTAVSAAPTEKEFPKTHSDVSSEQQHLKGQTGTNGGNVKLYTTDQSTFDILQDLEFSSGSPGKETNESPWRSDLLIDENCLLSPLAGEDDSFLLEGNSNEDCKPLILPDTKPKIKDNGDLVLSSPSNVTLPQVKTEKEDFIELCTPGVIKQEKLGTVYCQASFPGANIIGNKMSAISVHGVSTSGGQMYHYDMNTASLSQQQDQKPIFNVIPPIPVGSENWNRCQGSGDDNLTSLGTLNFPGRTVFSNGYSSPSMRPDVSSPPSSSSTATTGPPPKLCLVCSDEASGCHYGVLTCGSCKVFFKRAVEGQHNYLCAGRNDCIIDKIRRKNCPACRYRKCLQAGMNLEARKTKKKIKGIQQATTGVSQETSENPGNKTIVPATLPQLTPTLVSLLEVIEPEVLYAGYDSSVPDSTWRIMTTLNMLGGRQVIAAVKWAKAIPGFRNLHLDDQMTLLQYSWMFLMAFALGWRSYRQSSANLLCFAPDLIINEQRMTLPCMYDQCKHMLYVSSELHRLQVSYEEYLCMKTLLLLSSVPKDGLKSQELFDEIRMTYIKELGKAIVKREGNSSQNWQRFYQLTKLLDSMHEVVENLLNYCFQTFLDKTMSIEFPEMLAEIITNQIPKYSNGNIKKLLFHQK

COc1ccccc1OCC(=O)Nc1ccc(S(=O)(=O)Nc2cc(C)nc(C)n2)cc1
inactive: activity change, negative = inhibition [1] -4.5% | activity change, negative = inhibition [2] -9.32% | activity, negative = inhibition [3] -5.19% | Potency [4] > 20.6 µM

COc1ccc(/C(O)=C2/C(=O)C(=O)N(c3ncccn3)C2c2ccc(OC)c(OC)c2)cc1 (stereo not given)
inactive: activity change, negative = inhibition [1] 10.2% | activity change, negative = inhibition [2] -0.912% | activity, negative = inhibition [3] -6.81% | Potency [4] > 20.6 µM

COc1ccc2oc(=O)c(-c3nc(C)cs3)cc2c1
inactive: activity change, negative = inhibition [1] 19.7% | activity change, negative = inhibition [2] -8.83% | activity, negative = inhibition [3] 17.3% | Potency [4] > 20.6 µM

C/C(=C\C(=O)O)CC(=O)O
inactive: activity change, negative = inhibition [1] -2.96% | activity change, negative = inhibition [2] -2% | activity, negative = inhibition [3] 7.83% | Potency [4] > 20.6 µM

CC1(C)Cc2c(sc3c2C(=O)N(c2ccccc2)C2=NCCCN23)CO1
inactive: activity change, negative = inhibition [1] 9.3% | activity change, negative = inhibition [2] -14.6% | activity, negative = inhibition [3] 5.74% | Potency [4] > 20.6 µM

N#Cc1c(-c2ccco2)cc(C2CC2)nc1N
inactive: activity change, negative = inhibition [1] -6.96% | activity change, negative = inhibition [2] 9.72% | activity, negative = inhibition [3] -18.4% | Potency [4] > 20.6 µM

COC(=O)COc1ccc(Oc2nc(SC)nc(N(C)C)n2)nn1
inactive: activity change, negative = inhibition [1] 4.25% | activity change, negative = inhibition [2] 4.35% | activity, negative = inhibition [3] -4.81% | Potency [4] > 20.6 µM

CCN(CC)CCCN1C(=O)C(=O)/C(=C(/O)c2ccc3c(c2)CC(C)O3)C1c1cccnc1 (stereo not given)
inactive: activity change, negative = inhibition [1] 4.22% | activity change, negative = inhibition [2] 11.9% | activity, negative = inhibition [3] 9.37% | Potency [4] > 20.6 µM

C=CCOc1nc2c(c(=O)n(C)c(=O)n2C)n1Cc1ccc(Cl)cc1
inactive: activity change, negative = inhibition [1] -1.14% | activity change, negative = inhibition [2] -8.76% | activity, negative = inhibition [3] -5.11% | Potency [4] > 20.6 µM

COc1cc(C)nc(Oc2ccc(OCCOc3ccc(C)cc3)nn2)n1
inactive: activity change, negative = inhibition [1] -8.32% | activity change, negative = inhibition [2] 5.08% | activity, negative = inhibition [3] -5.96% | Potency [4] > 20.6 µM

CC(C)Cc1nc(NCCN2CCOCC2)c(C#N)c2c1COC(C)(C)C2
inactive: activity change, negative = inhibition [1] -8.99% | activity change, negative = inhibition [2] -9.59% | activity, negative = inhibition [3] 19.2% | Potency [4] > 20.6 µM

Cc1ccc(C(=O)NCC(C)(C)O)cc1
inactive: activity change, negative = inhibition [1] 9.77% | activity change, negative = inhibition [2] -4.7% | activity, negative = inhibition [3] 12.1% | Potency [4] > 20.6 µM

C/C(=N/n1cnnc1)c1cccnc1
inactive: activity change, negative = inhibition [1] -1.84% | activity change, negative = inhibition [2] -0.807% | activity, negative = inhibition [3] 16.1% | Potency [4] > 20.6 µM

O=C(N(c1ccccc1)c1ccccc1)n1ccnc1
inactive: activity change, negative = inhibition [1] 7.1% | activity change, negative = inhibition [2] 10.9% | activity, negative = inhibition [3] 0.426% | Potency [4] > 20.6 µM

COc1ccc(C2CC(=O)C(C=NCCN3CCOCC3)=C(O)C2)cc1 (stereo not given)
inactive: activity change, negative = inhibition [1] 18.9% | activity change, negative = inhibition [2] -9.07% | activity, negative = inhibition [3] -0.652% | Potency [4] > 20.6 µM

CCCCc1cc(=O)oc2c(CN3CCCC3)c(O)ccc12
inactive: activity change, negative = inhibition [1] 9.79% | activity change, negative = inhibition [2] 2.24% | activity, negative = inhibition [3] 3.31% | Potency [4] > 20.6 µM

CCOC(=O)c1c(NC(=O)CN2CCOCC2)sc2c1CC(C)(C)OC2
inactive: activity change, negative = inhibition [1] -15.6% | activity change, negative = inhibition [2] 12.7% | activity, negative = inhibition [3] -6.32% | Potency [4] > 20.6 µM

COc1cccc(C2/C(=C(/O)c3cnn(-c4ccccc4)c3C)C(=O)C(=O)N2CCN(C)C)c1OC (stereo not given)
inactive: activity change, negative = inhibition [1] -4.08% | activity change, negative = inhibition [2] 5.52% | activity, negative = inhibition [3] 3.83% | Potency [4] > 20.6 µM

Cc1ccc(NC(=O)CSc2nnc(-c3ccco3)c(-c3ccco3)n2)cc1
inactive: activity change, negative = inhibition [1] 0.107% | activity change, negative = inhibition [2] -24.9% | activity, negative = inhibition [3] -23.9% | Potency [4] > 20.6 µM

CC(C)c1[nH]c(=O)c(C#N)c2c1CSC(C)(C)C2
inactive: activity change, negative = inhibition [1] -3.98% | activity change, negative = inhibition [2] -5.85% | activity, negative = inhibition [3] 4.25% | Potency [4] > 20.6 µM

c1ccc2c(c1)nc(CN1CCOCC1)n1c3ccccc3nc21
inactive: activity change, negative = inhibition [1] 25.2% | activity change, negative = inhibition [2] 25.2% | activity, negative = inhibition [3] 14.3% | Potency [4] > 20.6 µM

O=C(Nc1ccccn1)NC(C(F)(F)F)C(F)(F)F
inactive: activity change, negative = inhibition [1] -3.59% | activity change, negative = inhibition [2] 6.68% | activity, negative = inhibition [3] -3.68% | Potency [4] > 20.6 µM

CC1CN(c2oc(-c3ccccc3Cl)nc2C#N)CC(C)O1 (stereo not given)
inactive: activity change, negative = inhibition [1] 6.37% | activity change, negative = inhibition [2] -6.23% | activity, negative = inhibition [3] 9.86% | Potency [4] > 20.6 µM

Cc1cc(C)n(CC(=O)c2ccccc2)c(=O)c1C#N
inactive: activity change, negative = inhibition [1] 17.1% | activity change, negative = inhibition [2] -3.95% | activity, negative = inhibition [3] -3.77% | Potency [4] > 20.6 µM

CC(C)CC(=O)Nc1ccccc1N1CCCC1
inactive: activity change, negative = inhibition [1] 8.1% | activity change, negative = inhibition [2] 8.79% | activity, negative = inhibition [3] 0.417% | Potency [4] > 20.6 µM
